Composite z-score and z-score data for five compounds are collected here from PubChem BioAssay.

Experiment [1] is described as follows: small molecules captured by biotinylated probe aFSTL3 – biochemical, small-molecule microarray, fluorescence 635/667, stem cell growth factor project, primary screen (AID 1064).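 Further: measures binding of the biotinylated anti-FSTL3 antibody to printed compounds.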 The conditions noted are these: higher = more signal.
The nature of experiment [2]: binders from COS7 lysate, DM2A8 probe, primary screen, torsin A project, cell lysate, small-molecule microarray, fluorescence 635/667 (AID 1065). The conditions noted are these: higher = more signal, COS7 lysate expressing mutant human TOR1A.
Experiment [3] can be described thus: small molecules captured by biotinylated probe aFGF2 – biochemical, small-molecule microarray, fluorescence 635/667, stem cell growth factor project, primary screen (AID 1067).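 Further: measures binding of biotinylated aFGF2 protein to printed compounds on slides; z-score merges feature fluorescence and signal-to-noise across triplicate slides.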 The conditions noted are these: higher = more signal.
Experiment [4] can be described thus: small molecules captured by biotinylated probe aFGF10 – biochemical, small-molecule microarray, fluorescence 635/667, stem cell growth factor project, primary screen (AID 1071).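 Further: score merges 667 nm spot intensity and signal to noise from triplicate slides.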 The conditions noted are these: higher = more signal.
Experiment [5] addresses Neurogenic locus notch homolog protein 2 (Homo sapiens) (UniProt Q04721). The experiment is described as follows: small molecules binding Notch2 protein – biochemical, small-molecule microarray, 635 nm fluorescence, stem cell growth factors, primary screen (AID 1073). The settings on record: higher = more signal.
Experiment [6] addresses Pro-neuregulin-1, membrane-bound isoform (Homo sapiens) (UniProt Q02297). The experiment is described as follows: small molecules binding neuregulin-1 protein – biochemical, small-molecule microarray, fluorescence 635/667, psychiatric disease protein project, primary screen (AID 1075).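 Further: score combines 667 nm spot fluorescence with signal to noise.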 The conditions noted are these: NRG1 binding, 635 nm fluorescence, higher = more signal.
Experiment [7] deals with Neuregulin-1 EGF-like domain. The experiment is described as follows: small molecules binding NRG1 EGF domain – biochemical, small-molecule microarray, 635 nm fluorescence, primary screen (AID 1081).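 Further: binding of the protein to compounds printed on small-molecule microarray slides.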 The conditions noted are these: higher = more signal.
A short description of experiment [8]: FRG1 expression reporter modulators in myotubes – cell-based, C2C12 myotubes, firefly/Renilla luciferase, luminescence, FRG1 inhibition for FSHD, primary screen (AID 1084). The settings on record: FRG1 promoter luciferase, higher = more signal, called active from +8 up or from −8 down.
Experiment [9] can be described thus: small molecules captured by biotinylated probe aFST – biochemical, small-molecule microarray, fluorescence 635/667, stem cell growth factor project, primary screen (AID 1086).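 Further: score merges 667 nm fluorescence with signal-to-noise of each printed compound spot.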 The conditions noted are these: higher = more signal.
A short description of experiment [10]: binders of probe aHhip on microarray, primary screen, stem cell growth factor project, biochemical, small-molecule microarray, fluorescence 635/667 (AID 1087).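 Further: score merges spot fluorescence at 667nm with spot signal to noise ratio.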 The settings on record: higher = more signal.
The test system of experiment [11] is PRMT1 (protein arginine N-methyltransferase 1). Briefly: small molecules binding arginine methyltransferase PRMT1 – biochemical, small-molecule microarray, 635 nm fluorescence, primary screen (AID 1088).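 Further: binding of Prmt1 protein to compounds spotted on small-molecule microarray slides.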 The conditions noted are these: higher = more signal.
Experiment [12] is described as follows: growth effects on S. cerevisiae YJM789 – YJM789 clinical isolate, OD600, 24 h, basal, primary screen (AID 1089).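 Further: growth of clinical yeast isolate S. cerevisiae YJM 789 seeded 1000 cells per well; test concentration not given here.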 The settings on record: higher = more signal, called active from +8 up or from −8 down.
Experiment [13] in a line: S. pombe growth modifiers, basal conditions – strain 972, OD600, 24 h, no modulator, primary screen (AID 1090).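 Further: basal condition with compound alone and no growth modifier present; test concentration not given here.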 The conditions noted are these: S. pombe 972 growth, higher = more signal, called active from +8 up or from −8 down.
Experiment [14] in a line: budding yeast growth modifiers under rapamycin – strain BY4716, OD600, 96 h, primary screen (AID 1091). Further: test concentration not given here. The settings on record: S. cerevisiae BY4716 + rapamycin, higher = more signal, called active from +8 up or from −8 down.
The target of experiment [15] is Torsin-1A-interacting protein 2 (Homo sapiens) (UniProt Q8NFQ8). Briefly: small molecules binding lysate-expressed LULL1 – cell lysate, human LULL1 lysate, 635/667 nm fluorescence, primary screen (AID 1092).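 Further: probe is lysate of COS7 cells overexpressing human LULL1; score merges per-feature 667 nm fluorescence with signal-to-noise.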 The conditions noted are these: small-molecule microarray, hLULL1 lysate binding, 635 nm fluorescence; higher = more signal.
Torsin-1A-interacting protein 2 (Homo sapiens), sequence (Q8NFQ8 whole entry, looked up): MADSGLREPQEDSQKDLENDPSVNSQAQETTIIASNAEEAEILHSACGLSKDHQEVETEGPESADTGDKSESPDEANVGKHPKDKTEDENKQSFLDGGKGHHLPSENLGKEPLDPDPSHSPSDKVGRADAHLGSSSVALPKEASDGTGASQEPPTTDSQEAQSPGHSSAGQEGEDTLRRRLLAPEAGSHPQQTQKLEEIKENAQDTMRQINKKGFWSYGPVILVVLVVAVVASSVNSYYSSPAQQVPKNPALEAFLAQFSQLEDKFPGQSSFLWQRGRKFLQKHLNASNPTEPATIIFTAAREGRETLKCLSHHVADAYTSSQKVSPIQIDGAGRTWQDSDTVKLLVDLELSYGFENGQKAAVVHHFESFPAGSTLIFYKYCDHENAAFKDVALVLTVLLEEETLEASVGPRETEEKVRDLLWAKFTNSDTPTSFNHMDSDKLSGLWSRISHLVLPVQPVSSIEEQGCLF
Experiment [16] is described as follows: optical density change of DRC41 E. coli – strain DRC41, OD650, 24 h, E. coli filamentation project, primary screen (AID 1093).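 Further: MC1000 strain lacking acrAB efflux and sulA so SOS filamentation is blocked; test concentration not given here.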 The conditions noted are these: E. coli DRC41 growth, higher = more signal, called active from +8 up or from −8 down.
A short description of experiment [17]: probe aLefty2 binding to arrayed compounds – biochemical, biotinylated probe, 635/667 nm fluorescence, primary screen (AID 1094).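 Further: score merges spot fluorescence near 667 nm with spot signal-to-noise ratio.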 The settings on record: small-molecule microarray, higher = more signal.
Experiment [18] concerns Noggin (protein binding on small-molecule microarray). Briefly: small molecules binding Noggin protein – biochemical, 635/667 nm fluorescence, primary screen (AID 1095).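 Further: score merges 667 nm feature fluorescence with signal to noise over triplicate slides.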 The conditions noted are these: 635 nm fluorescence, higher = more signal.
Experiment [19] has as its target Neurogenic locus notch homolog protein 3 (Homo sapiens) (UniProt Q9UM47). The experiment is described as follows: small molecules binding NOTCH3 protein – biochemical, 635/667 nm fluorescence, primary screen (AID 1096). The settings on record: small-molecule microarray, 635 nm fluorescence, higher = more signal.
A short description of experiment [20]: probe aEGFR binding to arrayed compounds – biochemical, biotinylated probe, 635/667 nm fluorescence, primary screen (AID 1097).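 Further: probe is a biotinylated anti-EGFR antibody binding compounds printed on slides; score combines fluorescence near 667 nm and signal to noise of each spot.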 The settings on record: small-molecule microarray, higher = more signal.

Active and inactive are the calls of the source.

Neurogenic locus notch homolog protein 3 (Homo sapiens), sequence (Q9UM47 whole entry, looked up): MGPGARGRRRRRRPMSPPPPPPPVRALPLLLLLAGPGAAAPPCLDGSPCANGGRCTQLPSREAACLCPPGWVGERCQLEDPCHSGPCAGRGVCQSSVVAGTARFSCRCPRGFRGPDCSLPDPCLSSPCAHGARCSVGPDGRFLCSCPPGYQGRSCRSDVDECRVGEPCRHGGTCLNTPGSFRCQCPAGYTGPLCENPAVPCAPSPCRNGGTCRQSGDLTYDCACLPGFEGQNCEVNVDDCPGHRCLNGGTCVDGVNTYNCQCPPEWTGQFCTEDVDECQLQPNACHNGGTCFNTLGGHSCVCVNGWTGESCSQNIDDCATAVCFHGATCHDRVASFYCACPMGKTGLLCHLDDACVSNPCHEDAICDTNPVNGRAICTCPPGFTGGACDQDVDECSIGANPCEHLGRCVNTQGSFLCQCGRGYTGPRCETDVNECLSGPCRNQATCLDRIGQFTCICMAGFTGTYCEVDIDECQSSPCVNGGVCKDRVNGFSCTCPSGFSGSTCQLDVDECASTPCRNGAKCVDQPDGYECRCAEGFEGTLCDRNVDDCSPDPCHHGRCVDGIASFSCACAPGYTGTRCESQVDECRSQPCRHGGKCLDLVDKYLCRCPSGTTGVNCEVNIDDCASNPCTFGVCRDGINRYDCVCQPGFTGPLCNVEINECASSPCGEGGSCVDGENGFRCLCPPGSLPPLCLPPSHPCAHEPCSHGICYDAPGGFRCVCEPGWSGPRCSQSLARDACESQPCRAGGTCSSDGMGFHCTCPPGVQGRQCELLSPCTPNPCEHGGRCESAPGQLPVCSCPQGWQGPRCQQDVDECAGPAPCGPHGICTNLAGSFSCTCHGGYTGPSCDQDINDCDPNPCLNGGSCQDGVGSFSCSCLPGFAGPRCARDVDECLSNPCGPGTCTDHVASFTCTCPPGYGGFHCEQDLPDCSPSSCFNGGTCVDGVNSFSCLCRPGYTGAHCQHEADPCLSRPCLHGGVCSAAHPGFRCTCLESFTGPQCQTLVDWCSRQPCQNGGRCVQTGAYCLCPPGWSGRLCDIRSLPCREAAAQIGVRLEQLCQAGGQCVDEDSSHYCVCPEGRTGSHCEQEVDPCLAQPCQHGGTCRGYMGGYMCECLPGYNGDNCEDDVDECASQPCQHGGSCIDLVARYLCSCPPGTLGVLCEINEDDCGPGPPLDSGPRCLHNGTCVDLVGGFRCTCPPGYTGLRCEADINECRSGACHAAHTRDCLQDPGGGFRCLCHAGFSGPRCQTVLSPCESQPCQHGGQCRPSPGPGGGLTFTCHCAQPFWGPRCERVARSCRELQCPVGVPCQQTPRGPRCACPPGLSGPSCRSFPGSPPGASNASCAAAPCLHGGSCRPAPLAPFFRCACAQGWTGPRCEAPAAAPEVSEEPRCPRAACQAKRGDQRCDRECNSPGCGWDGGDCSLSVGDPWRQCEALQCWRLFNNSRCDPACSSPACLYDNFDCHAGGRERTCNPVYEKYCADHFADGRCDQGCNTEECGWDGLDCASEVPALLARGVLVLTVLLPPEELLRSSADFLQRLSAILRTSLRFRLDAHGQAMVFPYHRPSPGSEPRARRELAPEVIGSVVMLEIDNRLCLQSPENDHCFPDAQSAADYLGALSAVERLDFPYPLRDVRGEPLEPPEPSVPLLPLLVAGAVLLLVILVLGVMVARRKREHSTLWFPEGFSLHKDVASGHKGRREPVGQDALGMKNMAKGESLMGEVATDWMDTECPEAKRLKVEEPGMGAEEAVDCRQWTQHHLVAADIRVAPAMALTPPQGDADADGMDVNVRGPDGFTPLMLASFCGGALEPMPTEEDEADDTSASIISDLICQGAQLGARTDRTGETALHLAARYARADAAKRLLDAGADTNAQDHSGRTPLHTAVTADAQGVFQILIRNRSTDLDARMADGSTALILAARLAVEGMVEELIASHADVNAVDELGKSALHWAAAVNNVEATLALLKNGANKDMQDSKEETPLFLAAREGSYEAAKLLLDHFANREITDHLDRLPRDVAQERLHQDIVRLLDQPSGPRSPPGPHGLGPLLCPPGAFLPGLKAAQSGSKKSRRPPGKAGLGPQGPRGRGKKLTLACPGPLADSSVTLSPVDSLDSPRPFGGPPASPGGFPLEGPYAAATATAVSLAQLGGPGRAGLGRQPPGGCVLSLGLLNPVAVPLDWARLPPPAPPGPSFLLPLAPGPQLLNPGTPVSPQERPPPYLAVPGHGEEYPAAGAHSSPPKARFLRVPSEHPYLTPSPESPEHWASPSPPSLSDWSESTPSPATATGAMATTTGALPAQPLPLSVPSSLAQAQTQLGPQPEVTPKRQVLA
Pro-neuregulin-1, membrane-bound isoform (Homo sapiens), sequence (Q02297 whole entry, looked up, the tested form may be a part, canonical isoform): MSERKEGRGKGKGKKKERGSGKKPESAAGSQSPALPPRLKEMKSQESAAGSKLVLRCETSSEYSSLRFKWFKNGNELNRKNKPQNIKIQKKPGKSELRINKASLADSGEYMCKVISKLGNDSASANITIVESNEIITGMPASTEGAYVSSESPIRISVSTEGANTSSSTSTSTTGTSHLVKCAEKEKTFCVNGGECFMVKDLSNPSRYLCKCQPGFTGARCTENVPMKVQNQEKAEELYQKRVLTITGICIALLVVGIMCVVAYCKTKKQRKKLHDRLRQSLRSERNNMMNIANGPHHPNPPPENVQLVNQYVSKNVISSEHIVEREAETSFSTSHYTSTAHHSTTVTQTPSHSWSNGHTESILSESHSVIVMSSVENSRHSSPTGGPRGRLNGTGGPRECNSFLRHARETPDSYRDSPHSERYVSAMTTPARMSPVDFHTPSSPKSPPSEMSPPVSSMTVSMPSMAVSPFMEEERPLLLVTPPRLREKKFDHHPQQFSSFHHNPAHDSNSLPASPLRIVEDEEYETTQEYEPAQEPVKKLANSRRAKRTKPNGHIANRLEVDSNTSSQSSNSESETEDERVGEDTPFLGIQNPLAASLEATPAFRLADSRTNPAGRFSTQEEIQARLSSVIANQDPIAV

For `CN(C)CCCCCCNC(=O)[C@@H]1C[C@@H]2C(=O)N[C@@H](CCCCN)C(=O)N2[C@@H]1c1cccc(OCCO)c1`, the composite z-score amounted to 3.04 in experiment [1]; 2.4 in [2]; 0.862 in experiment [3]; 1.13 in experiment [4]; 1.05 in experiment [5]; 2.75 in experiment [6]. The composite z-score in experiment [7] was determined as 1.52; in experiment [9], 3.58; in experiment [10] it was 1.72; in experiment [11], 1.55; in [15], 4.63; in experiment [17], 1.65. Also, the composite z-score in [18] is 1.8; in experiment [19], 1.02; in experiment [20] it was 1.02. In addition, the z-score in experiment [8] was 0.718 (inactive); in experiment [12], -5.46 (inactive); in experiment [13] it was -5.83 (inactive); in experiment [14] it was -1.3 (inactive); in [16], 0.0508 (inactive).

Regarding `COCCOC(=O)N1C(=O)[C@@]2(c3ccccc31)[C@H](c1ccc(O)cc1)N1[C@H](c3ccccc3)[C@H](c3ccccc3)OC(=O)[C@H]1[C@@H]2C(=O)NC[C@H](O)c1ccccc1`, the composite z-score in experiment [1] was 0.0147; in experiment [2], 0.702; in experiment [3], -0.0702; in experiment [4] it was 0.157; in [5], 0.187; in experiment [6], 1.8. Also, the composite z-score in experiment [7] was 1.26; in experiment [9] it was 0.118; in [10] it was 0.0093; in experiment [11], 1.51; in [15], 2.98; in [17] it was -0.23. The composite z-score in experiment [18] is 0.399; in [19], 0.669; in [20], -0.165. Also, the z-score in experiment [8] was -0.567 (inactive); in experiment [12], 0.385 (inactive); in [13] it was -0.238 (inactive); in experiment [14], 2.73 (inactive); in experiment [16], 0.505 (inactive).

Take `CCN(CC)c1ccc(N2CC=CC34O[C@@H]5/C=C\CCC(C)OC(=O)C5[C@H]3C(=O)N(C(CO)C(C)C)[C@@H]4C2=O)cc1` (stereo not given in full): the composite z-score in experiment [1] was 0.165; in experiment [2] it was -0.892; in [3] it was -0.0316; in experiment [4], -0.551; in [5], -0.455; in experiment [6], 0.12. The composite z-score in [7] was 1.49; in experiment [9], -0.344; in experiment [10], 1.01; in experiment [11] it was 0.746; in [15], 3.28; in [17], -0.17. In addition, the composite z-score was -0.995 in experiment [18], -0.0778 in [19] and -0.13 in experiment [20]. In addition, the z-score in [8] is 0.225 (inactive); in experiment [12], -1.28 (inactive); in experiment [13] it was -0.892 (inactive); in experiment [14] it was -0.924 (inactive); in [16] it was 0.41 (inactive).

For `C[N+](C)(C)CCCCNC(=O)[C@H]1C[C@H]2C(=O)N[C@@H](Cc3ccccc3)C(=O)N2[C@H]1c1ccc(O)cc1`, the composite z-score in experiment [1] was 0.288; in [2], 0.504; in experiment [3], -0.074; in experiment [4] it was 0.0806; in [5], -0.601; in experiment [6], -0.158. Moreover, the composite z-score in experiment [7] was 1.22; in experiment [9], -0.0662; in experiment [10], -0.0645; in experiment [11], 0.684; in experiment [15] it was -0.114; in [17], -0.108. Moreover, the results for the composite z-score in experiment [18], in experiment [19] and in [20] were 1.69, 0.471 and -0.112, respectively. The z-score in experiment [8] was 0.605 (inactive); in experiment [12] it was 1.1 (inactive); in [13], -0.0797 (inactive); in experiment [14], -1.15 (inactive); in [16], 0.282 (inactive).

As for `C=CCOC(=O)[C@@H]1[C@H]2C(=O)O[C@H](c3ccccc3)[C@H](c3ccccc3)N2[C@H](c2ccc(OCCOC(=O)[C@@H]3C[C@@H]4C(=O)N[C@@H](Cc5ccccc5)C(=O)N4[C@@H]3c3ccc(O)cc3)cc2)[C@@]12C(=O)Nc1ccc(I)cc12`, the composite z-score was -0.219 in [1]; 0.602 in experiment [2]; -0.0944 in experiment [3]; 0.302 in experiment [4]; 0.825 in experiment [5]; 0.612 in experiment [6]. Also, the composite z-score in experiment [7] was 1.14; in experiment [9], 0.11; in [10], 0.238; in experiment [11], 1.55; in [15], 2.06; in experiment [17], -0.135. Further, the composite z-score in experiment [18] is 1.87; in experiment [19] it was 1.11; in experiment [20], -0.0828. Further, the z-score is 1.42 (inactive) in experiment [8]; 0.607 (inactive) in [12]; 1.18 (inactive) in experiment [13]; 4.44 (inactive) in experiment [14]; 1.37 (inactive) in experiment [16].
